The supplement of paper PMC12645437, “Orthogonal IMiD-Degron Pairs Induce Selective Protein Degradation in Cells” (ACS Chemical Biology, 2025)
Over roughly 8,300 sequences, “log2 fold change of degron read counts, EGFP-low vs EGFP+ sorted cells (limma voom), compound-induced degradation” has its median near -1.1; the highest 2% begin near 3.2. The sample holds the highest values, similar sequences and a random draw of the others, so the mix is not that of the screen.

Target: T1, CRBN, Q96SW2
T1 chain: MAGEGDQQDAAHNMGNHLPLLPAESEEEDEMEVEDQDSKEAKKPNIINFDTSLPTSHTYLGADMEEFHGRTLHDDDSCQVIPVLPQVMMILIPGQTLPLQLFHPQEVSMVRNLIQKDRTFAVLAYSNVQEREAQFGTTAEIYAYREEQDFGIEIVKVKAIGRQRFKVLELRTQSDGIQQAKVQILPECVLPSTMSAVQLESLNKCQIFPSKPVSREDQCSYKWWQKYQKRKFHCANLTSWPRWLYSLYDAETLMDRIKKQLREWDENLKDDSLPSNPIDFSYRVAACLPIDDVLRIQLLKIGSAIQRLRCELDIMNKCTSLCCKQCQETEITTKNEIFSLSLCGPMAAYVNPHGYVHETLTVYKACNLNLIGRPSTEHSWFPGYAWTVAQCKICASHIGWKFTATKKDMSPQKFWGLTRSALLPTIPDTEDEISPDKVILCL
Assay: log2 fold change of degron read counts, EGFP-low vs EGFP+ sorted cells (limma voom), compound-induced degradation; higher = more compound-induced degradation of the degron-EGFP fusion; degrons are variants of IKZF1/3 zinc finger 2; compound dose not given here
Conditions: Jurkat, 18 h
Procedure: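 Pooled library of 8380 IKZF3 ZF2 degron mutants (positions 146-167 varied within the IKZF3 130-189 degron; only the varied core is printed, flanks not printed) fused to EGFP with IRES-mCherry, lentivirally expressed in Jurkat cells. mCherry+ cells were treated with one IMiD compound for 18 h (dose not stated) and FACS-sorted into EGFP-low and EGFP+ populations. Degron sequences were counted by NGS, and log2FC (EGFP-low vs EGFP+) was estimated by limma voom over 3 biological replicates.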

[1] = compound: compound 19 (5-tert-butyl-thalidomide)
[2] = compound: compound 22 (5-morpholino-thalidomide)
[3] = compound: compound 33 (diphenyl IMiD analogue)
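Note: pooled lentiviral library of zinc finger degron-EGFP fusions in mCherry-positive Jurkat cells, FACS-sorted after compound exposure, with degron abundance counted by next-generation sequencing.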

FGCEQCGAKFTQKGNLLRHIKL [46F_47G_49E_50Q_52G_53A_54K_55F_67L_, Q9UKT9]
log2 fold change of degron read counts [1]: 0.32
log2 fold change of degron read counts [2]: -2.26
log2 fold change of degron read counts [3]: -2.15
log2 fold change of degron read counts (compound: thalidomide): -0.779

FLCPVCGAEFTQKGNLLRHIKL [46F_47L_49P_50V_52G_53A_54E_55F_67L_, Q9UKT9]
log2 fold change of degron read counts [1]: -0.14
log2 fold change of degron read counts [2]: -1.09
log2 fold change of degron read counts [3]: 1.21
log2 fold change of degron read counts (compound: thalidomide): 1.24

FCCPQCGANFTQKGNLLRHIKL [46F_47C_49P_50Q_52G_53A_54N_55F_67L_, Q9UKT9]
log2 fold change of degron read counts [1]: -0.811
log2 fold change of degron read counts [2]: -1.28
log2 fold change of degron read counts [3]: 0.128
log2 fold change of degron read counts (compound: thalidomide): -0.853

FMCNQCGHWFTQKGNLLRHIKL [46F_47M_49N_50Q_52G_53H_54W_55F_67L_, Q9UKT9]
log2 fold change of degron read counts [1]: -2.24
log2 fold change of degron read counts [2]: -2.49
log2 fold change of degron read counts [3]: -2.26
log2 fold change of degron read counts (compound: thalidomide): -2.73

FDCNQCGANFTQKGNLLRHIKL [46F_47D_49N_50Q_52G_53A_54N_55F_67L_, Q9UKT9]
log2 fold change of degron read counts [1]: -2.41
log2 fold change of degron read counts [2]: -2.24
log2 fold change of degron read counts [3]: -2.07
log2 fold change of degron read counts (compound: thalidomide): -2.31

FNCEICGARFTQKGNLLRHIKL [46F_47N_49E_50I_52G_53A_54R_55F_67L_, Q9UKT9]
log2 fold change of degron read counts [1]: 2.49
log2 fold change of degron read counts [2]: 0.909
log2 fold change of degron read counts [3]: -0.686
log2 fold change of degron read counts (compound: thalidomide): 0.645

FCCEICGARFTQKGNLLRHIKL [46F_47C_49E_50I_52G_53A_54R_55F_67L_, Q9UKT9]
log2 fold change of degron read counts [1]: 3.25
log2 fold change of degron read counts [2]: 3.01
log2 fold change of degron read counts [3]: 1.66
log2 fold change of degron read counts (compound: thalidomide): 3.08

FKCEICGARFTQKGNLLRHIKL [46F_47K_49E_50I_52G_53A_54R_55F_67L_, Q9UKT9]
log2 fold change of degron read counts [1]: -1.5
log2 fold change of degron read counts [2]: -3.6
log2 fold change of degron read counts [3]: -3.25
log2 fold change of degron read counts (compound: thalidomide): -1.17

FGCEICGARFTQKGNLLRHIKL [46F_47G_49E_50I_52G_53A_54R_55F_67L_, Q9UKT9]
log2 fold change of degron read counts [1]: 3.15
log2 fold change of degron read counts [2]: 2.26
log2 fold change of degron read counts [3]: -0.576
log2 fold change of degron read counts (compound: thalidomide): 1.48

FSCEICGALFTQKGNLLRHIKL [46F_47S_49E_50I_52G_53A_54L_55F_67L_, Q9UKT9]
log2 fold change of degron read counts [1]: 0.851
log2 fold change of degron read counts [2]: 0.0276
log2 fold change of degron read counts [3]: 2.41
log2 fold change of degron read counts (compound: thalidomide): -0.115

FSCEICGARFTQKGNLLRHIKL [46F_47S_49E_50I_52G_53A_54R_55F_67L_, Q9UKT9]
log2 fold change of degron read counts [1]: 3.25
log2 fold change of degron read counts [2]: 2.89
log2 fold change of degron read counts [3]: 0.489
log2 fold change of degron read counts (compound: thalidomide): 2.12
